Assay results reported in PubChem BioAssay (NCATS).
Records with an inconclusive call do not appear. Entries that show only a call come without a potency. Activity calls are given as the source filed them. Calls follow the shape of the dose curve; as a rule, active = well fitted inhibition curve with a large enough effect; inconclusive = small, poorly fitted or top-dose-only effect, or effect the other way; inactive = flat fitted curve, though single readings scatter.

Target: ATP-dependent 6-phosphofructokinase (Trypanosoma brucei brucei) (UniProt O15648)
Sequence (O15648 whole entry, looked up): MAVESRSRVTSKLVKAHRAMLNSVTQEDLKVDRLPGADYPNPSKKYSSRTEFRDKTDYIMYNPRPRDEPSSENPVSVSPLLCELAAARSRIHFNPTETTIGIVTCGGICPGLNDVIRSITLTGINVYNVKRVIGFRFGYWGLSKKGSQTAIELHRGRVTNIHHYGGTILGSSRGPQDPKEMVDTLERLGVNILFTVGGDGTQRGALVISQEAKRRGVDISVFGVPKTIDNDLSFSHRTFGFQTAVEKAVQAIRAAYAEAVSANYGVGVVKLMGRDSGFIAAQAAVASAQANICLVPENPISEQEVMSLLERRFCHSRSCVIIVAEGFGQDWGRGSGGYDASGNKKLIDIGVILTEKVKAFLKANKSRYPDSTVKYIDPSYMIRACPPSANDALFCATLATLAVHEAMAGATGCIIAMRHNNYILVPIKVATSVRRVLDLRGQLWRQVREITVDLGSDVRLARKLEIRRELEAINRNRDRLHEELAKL
Test: qHTS Assay to Find Inhibitors of T. brucei phosphofructokinase: hit validation (AID 492961)
Details: T. brucei PFK, ADP-Glo luminescence; series mostly up to 51.4 µM
Procedure, shortened: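 Luminescence from ADP-Glo reports ADP generated as T. brucei PFK (1.25 nM) phosphorylates 0.5 mM fructose-6-phosphate using 0.1 mM ATP. Reactions ran 45 min at room temperature, pH 8.0.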
Potency is read from the fitted curve at half-maximal effect.

Compound | Potency
CC[N+](C)(CC)CCOC(=O)C(O)(c1ccccc1)c1ccccc1 | inactive
O=C/C=C/c1ccccc1 | inactive
COc1ccc2c3c1O[C@H]1C(=O)CC[C@H]4[C@@H](C2)N(C)CC[C@]314 | inactive
O=[N+]([O-])c1ccccc1 | inactive
c1ccc2sc(SNC3CCCCC3)nc2c1 | inactive
CCCC(C)(COC(N)=O)COC(=O)NC1CC1 (stereo not drawn) | inactive
O[C@H]1[C@H]2[C@H](O)CCCN2C[C@H]1O | inactive
O=Cc1ccco1 | inactive
CCC1(CC)C(=O)NC(=O)N(C)C1=O | inactive
CNC1(c2ccccc2Cl)CCCCC1=O (stereo not drawn) | inactive
CCCCCl | inactive
CCCCCCCCOC(=O)c1ccccc1C(=O)OCCCCCCCC | inactive
CN1c2ccccc2C(NCCCCCCC(=O)O)c2ccc(Cl)cc2S1(=O)=O (stereo not drawn) | inactive
CC(N)Cc1ccc(O)cc1 (stereo not drawn) | inactive
CCC1(c2ccccc2)C(=O)NC(=O)N(C(=O)c2ccccc2)C1=O (stereo not drawn) | inactive
COCC(C)N(C(=O)CCl)c1c(C)csc1C (stereo not drawn) | inactive
Clc1ccc(C2(Cn3cncn3)OCCO2)c(Cl)c1 | inactive
CNC(C)C(O)c1ccc(O)cc1 (stereo not drawn) | inactive
F/C(COc1ccc2c(c1)[nH]c1ccccc12)=C1/CN2CCC1CC2 | inactive

Compound | Potency
O=C(NC(=O)c1c(F)cccc1F)Nc1ccc(Cl)c(Oc2ncc(C(F)(F)F)cc2Cl)c1 | inactive
C[C@]12CCC(=O)C[C@@H]1CC[C@@H]1[C@@H]2CC[C@]2(C)[C@@H](O)CC[C@@H]12 | inactive
CCCCNCC(O)c1ccc(O)cc1 (stereo not drawn) | inactive
C#CC(C)(O)CC (stereo not drawn) | inactive
O=C1CCCCC1CN1CCCCC1 (stereo not drawn) | inactive
CCC1(c2ccccc2)C(=O)NC(=O)NC1=O | inactive
CC(Cc1ccccc1)NC=O (stereo not drawn) | inactive
O=S(=O)(O)c1cc(O)ccc1O | inactive
O=c1[nH]cc(N(CCCl)CCCl)c(=O)[nH]1 | inactive
[Cl-].[Cl-].[Hg+2] | 8.91 µM (active)
C=CCC1(C(C)CCC)C(=O)N=C(S)NC1=O (stereo not drawn) | inactive
COC([CH2][Hg])CNC(=O)c1ccccc1OCC(=O)O (stereo not drawn) | 7.08 µM (active)
O=[N+]([O-])c1ccc(F)c([N+](=O)[O-])c1 | inactive
CC(C)CCON=O | inactive
CCC1C(C)=NN=C(c2ccc(OC)c(OC)c2)c2cc(OC)c(OC)cc21 (stereo not drawn) | inactive
c1cc2c(c(NC3=NCCN3)c1)CCCC2 | inactive
Cn1sc(Cl)cc1=O | inactive
CCOC(=O)c1ccccc1C(=O)OCC | inactive
O=C(OCCN1CCCCC1)C(O)(c1ccccc1)c1ccccc1 | inactive
